Screening results from PubChem.
DT40 TDP1 CPT – DT40-hTDP1 cell growth loss with CPT; chicken DT40 Tdp1-/-;hTDP1 cells + 20 nM CPT, ATP luminescence, 48 h; Potency, µM (series often up to 46.2 µM), for inactives: at the highest dose activity change, negative = growth inhibition, actives largely listed as inhibitors; 12% of 420,000 active; also: potency is read from the fitted curve at half-maximal effect; nearly all actives have a fitted effect of over 55% in size
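Cell growth measured by CellTiter-Glo luminescence after a minimum 48 h, 37 C compound exposure with 20 nM CPT in Tdp1-knockout DT40 cells stably expressing hTDP1, seeded 400/well; qHTS titration format.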
RORgamma inh – inhibitors of mouse ROR gamma transcriptional activity; P51450; Drosophila S2 Gal4-RORgamma UAS-luciferase reporter, 20 h; Potency, µM (highest dose often 53.6 µM), for the others: top-dose activity change, negative = inhibition, hits mostly inhibitors; 5.4% of 310,000 active; also: potency is read from the fitted curve at half-maximal effect; nearly all actives have a fitted effect of over 60% in size
Target sequence (P51450 whole entry, looked up, the tested form may be a part): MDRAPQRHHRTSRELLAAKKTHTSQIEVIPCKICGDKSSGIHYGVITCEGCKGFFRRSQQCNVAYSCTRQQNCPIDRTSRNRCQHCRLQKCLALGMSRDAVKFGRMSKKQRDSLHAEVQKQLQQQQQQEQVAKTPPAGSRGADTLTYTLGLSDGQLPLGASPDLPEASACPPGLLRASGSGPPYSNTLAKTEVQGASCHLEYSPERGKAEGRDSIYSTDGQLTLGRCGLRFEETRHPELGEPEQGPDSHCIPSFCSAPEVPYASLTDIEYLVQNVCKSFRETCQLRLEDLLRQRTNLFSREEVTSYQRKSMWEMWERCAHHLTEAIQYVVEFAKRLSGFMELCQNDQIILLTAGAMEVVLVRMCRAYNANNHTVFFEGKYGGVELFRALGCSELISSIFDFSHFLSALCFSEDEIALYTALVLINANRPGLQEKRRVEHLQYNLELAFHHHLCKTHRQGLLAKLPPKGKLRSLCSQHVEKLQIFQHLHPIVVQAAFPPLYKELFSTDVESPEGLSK
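ROR gamma transcriptional activity was tracked as Gal4-UAS luciferase output in stably transfected Drosophila Schneider cells, with compound added 1 hr before 700 uM copper sulfate induction and a 20 hr ambient-temperature incubation.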
VP16 counter – inhibits Gal4-VP16 luciferase reporter, ROR gamma counter-screen; Drosophila S2 Gal4-VP16 UAS-luciferase, luminescence, 20 h; Potency, µM (doses to about 53.6 µM), without a hit: at the highest dose activity, negative = inhibition, hits mostly inhibitors; 3.5% of 310,000 active; AID 2546;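 also: Gal4-VP16 expression switched on by copper sulfate through the metallothionein promoter; potency is read from the fitted curve at half-maximal effect; nearly all actives have a fitted effect of over 50% in size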
IL-1B inflam inh – blocks inflammasome-driven IL-1 beta release | THP-1 LPS/ATP IL-1B secretion, AlphaLISA, 16 h; stronger effect = lower value | activity change, % at 57.5 µM | 4.7% of 360,000 active | AID 743279; in the data active = activity change below about -50%; inconclusive = mostly about -30% to -49%
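THP-1 cells pretreated 1 hr with compounds (up to 57.5 uM final), then stimulated with LPS (250 ng/mL final) plus ATP (1.25 mM final); secreted IL-1B measured by AlphaLISA after 16 hr, decreased signal indicating inhibition.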
TDP1 cell noCPT – qHTS for Inhibitors of human tyrosyl-DNA phosphodiesterase 1 (TDP1): qHTS in cells in absence of CPT; Potency, µM (doses to about 46.2 µM), for inactives: at the highest dose activity change, negative = growth inhibition, usual class: inhibitors; 15% of 420,000 active; DT40 Tdp1-/- hTDP1 cells, no CPT, ATP luminescence, 48 h; AID 686978, 2013; also: potency is read from the fitted curve at half-maximal effect; nearly all actives have a fitted effect of over 55% in size
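Readout: luminescence from CellTiter-Glo after 30 min in the dark at RT. Cells: DT40 Tdp1-/- with stable hTDP1, 400/well. Exposure: compounds alone, ≥48 hr, 37 °C.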
LDHA inh – inhibitors of human lactate dehydrogenase A; activity change, % (values are at about 110 or 230 µM); P00338; 0.15% of 480,000 active; AID 1347041; purified LDHA, NADH/diaphorase-resazurin fluorescence; stronger effect = lower value; in the data active = activity change below about -30%; inconclusive = mostly about -25% to -30%;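 also: plate controls were DMSO wells for no effect and wells without enzyme for full effect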
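Enzyme activity of human lactate dehydrogenase 5 (2 nM; 0.06 mM NADH, 0.2 mM pyruvate, 5 min, RT) is measured via a resazurin/diaphorase fluorescence readout of residual NADH.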
Numbers without * were called inactive; ? = inconclusive; nt = no result shown; [ ] = dose if it differs, or a comment. A selection: hits, their analogues and other compounds. The true share with any hit is near 18%. Unless noted, calls follow the shape of the dose curve; as a rule, active = well fitted curve in the direction sought with a large enough effect; inconclusive = small, poorly fitted or top-dose-only effect, or another doubt; inactive = no such curve, though single readings can be large; an effect the other way counts as inactive or inconclusive. Unless noted, % is scaled to controls: 0 for no effect and ±100 for the full control effect.

SMILES	DT40 TDP1 CPT	RORgamma inh	VP16 counter	IL-1B inflam inh	TDP1 cell noCPT	LDHA inh
COc1ccccc1CNC(=O)Cc1c(C)c2ccc(OC)c(C)c2oc1=O	nt	nt	nt	nt	nt	10
COc1cccc(-c2nc(CS(=O)(=O)CC(=O)NC3CCCc4ccccc43)c(C)o2)c1 (stereo not given)	23µM*	-3%	3%	-10	18µM*	-1
CC(O)CNS(=O)(=O)c1ccc(-c2ccc(S(=O)(=O)NCC(C)O)cc2)cc1 (stereo not given)	nt	nt	nt	nt	nt	2
C=CCn1c(-c2cccc(S(=O)(=O)N3CCOCC3)c2)n[nH]c1=S	5%	nt	nt	16	-10%	-6
CCOC(=O)N1CCN(C(=O)COc2cccc3c2CCN(Cc2ccccc2F)C3=O)CC1	21µM*	?	-3%	-5	15µM*	1
COc1cc(OC)cc(-c2c(-c3ccc(F)cc3)c3cc(-c4ccc(SC)cc4)ccc3n2C)c1	?	nt	nt	0	?	-7
O=C(OCc1cccc([N+](=O)[O-])c1)C12CC3CC(CC(O)(C3)C1)C2	nt	nt	nt	nt	nt	6
Cn1c(=O)c2[nH]c(SCCN)nc2n(C)c1=S	5%	nt	nt	30	10%	2
COCCNC(=O)c1cccc2c1C(=O)c1ccc(N3CCOCC3)cc1S2(=O)=O	?	nt	nt	18	-25%	-5
COc1cc2c(cc1OC)-c1cc(Nc3ccc(F)cc3)nc(=O)n1CC2	?	12%	-9%	-51*	?	-4
Cc1cc(OCCn2c(C3CC(=O)N(Cc4ccc(F)cc4)C3)nc3ccccc32)ccc1Cl (stereo not given)	?	nt	nt	nt	26µM*	2
CCOC(=O)c1[nH]c2ccccc2c1NC(=O)c1cc(OC)c(OC)c(OC)c1	-13%	nt	nt	0	?	6
Cc1cc(OCc2cc(C(=O)N3CCN(CC4CC4)CC3)no2)cc(C)c1Cl	?	?	-2%	0	?	0
COc1ccc2[nH]c(=O)c(CN(Cc3ccco3)C(c3nnnn3Cc3ccccc3)C(C)C)cc2c1 (stereo not given)	18µM*	?	-13%	-10	21µM*	1
c1ccc(-c2nc3c4ccccc4ccn3c2CN2CCOCC2)cc1	10µM*	?	7%	-11	18µM*	-12
CCn1c(SCC(=O)NC2CCCCC2)nnc1-c1cccs1	1%	-3%	-3%	0	-16%	0
O=C(Nc1cc(-c2ccccc2)cs1)c1ccco1	?	nt	nt	-29	15µM*	-9
COc1ccccc1-c1cc(C(=O)Nc2cc(OC)c(OC)c(OC)c2)no1	0.52µM*	nt	nt	nt	0.65µM*	-4
COc1cc(CNCc2ccccn2)ccc1OCc1ccc(Cl)cc1Cl	?	11µM*	-23%	-53*	?	1
COc1ccccc1CCNC(=O)C1CCN(c2nnc(-n3cccc3CNc3ccc(C)cc3)s2)CC1	18µM*	nt	nt	nt	23µM*	3
COc1ccc(-c2noc(CN(C)S(=O)(=O)c3ccc(F)cc3)n2)cc1	nt	nt	nt	nt	nt	5
CCOC(=O)c1ccccc1NC(=O)CSc1ncc(CO)n1Cc1ccc(C)cc1	15µM*	nt	nt	nt	-81%	4
N#CC(C(=O)Nc1cccc(C(F)(F)F)c1)=C1CCCC1	nt	nt	nt	nt	nt	3
CCN1CCCC1CNC(=O)c1ccc(Sc2ccccc2Cl)c([N+](=O)[O-])c1 (stereo not given)	?	?	1%[10 µM]	-50*	?	-5
COc1ccc(Cl)cc1CC1(C)C(=O)Nc2ccc(S(=O)(=O)NC3CCCCC3)cc21 (stereo not given)	23µM*	nt	nt	-9	?	-5
O=C(O)C1C2CCC(CC2)C1C(=O)NCCCN1CCOCC1 (stereo not given)	nt	nt	nt	nt	nt	-2
